Results published in PubChem BioAssay (Tox21).
Where “and” joins values, the source holds several entries; their conditions need not be identical. Equal values may be shown once. Results filed as inconclusive are left out. The source holds several records for some structures; these can differ, active in one and inactive in another. Calls of active or inactive are those of the source. Calls follow the shape of the dose curve; as a rule, active = well fitted curve in the direction sought with a large enough effect in the repeat runs; inconclusive = weak or mixed curves; inactive = no such curve, though single readings can be large; an effect the other way counts as inactive or inconclusive.

Experiments:
[1] = A CellTox Green Cytotoxicity Assay to monitor cytotoxicity in HEK293 cells - 32 hour (AID 1224881); also: nearly all actives have a fitted effect of over 40% in size; also: potency is read from the fitted curve at half-maximal effect
Outline: (§1)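 Fluorescence intensity, read at 0, 8, 16, 24, 32 and 40 h of compound treatment, reflected dye binding to DNA of dead HEK293 cells; compounds (23 nL, DMSO) were added 5 h after plating cells with reagent.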

[2] = A CellTox Green Cytotoxicity Assay to monitor cytotoxicity in HepG2 cells - 0 hour (AID 1224882); also: nearly all actives have a fitted effect of over 35% in size; also: potency is read from the fitted curve at half-maximal effect
Outline: (§2)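 Using 1536-well format, dye-containing HepG2 suspension was seeded, allowed 5 h at 37 C/5% CO2, dosed by pintool with compounds, positive and negative controls, and imaged for fluorescence across 40 h.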

[3] = A CellTox Green Cytotoxicity Assay to monitor cytotoxicity in HepG2 cells - 32 hour (AID 1224883); also: nearly all actives have a fitted effect of over 50% in size; also: potency is read from the fitted curve at half-maximal effect
Outline: as §2

[4] = A CellTox Green Cytotoxicity Assay to monitor cytotoxicity in HEK293 cells - 8 hour (AID 1224884); also: nearly all actives have a fitted effect of over 35% in size; also: potency is read from the fitted curve at half-maximal effect
Outline: as §1

[5] = qHTS RealTime-Glo MT Cell Viability Assay in HepG2 cells - 16 hour (AID 1224885); also: nearly all actives have a fitted effect of over 50% in size; also: potency is read from the fitted curve at half-maximal effect
Outline: (§3)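 qHTS, HepG2, 600 cells/well, RealTime-Glo (NanoLuc + prosubstrate) added with cells; 5 h preincubation; DMSO compound addition; 37 C; luminescence at 0/8/16/24/32/40 h.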

[6] = qHTS RealTime-Glo MT Cell Viability Assay in HEK293 cells - 24 hour (AID 1224886); also: nearly all actives have a fitted effect of over 50% in size; also: potency is read from the fitted curve at half-maximal effect; as to activity change, negative = cytotoxicity: top concentration of the series differs between compounds
Outline: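 Assay medium contained NanoLuc luciferase plus cell-permeant prosubstrate, added with HEK293 cells at 600 cells/well. After 5 h at 37 C/5% CO2 compounds were added; plates stayed at 37 C for 40 h with serial luminescence reads.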

[7] = qHTS RealTime-Glo MT Cell Viability Assay in HEK293 cells - 8 hour (AID 1224887); also: nearly all actives have a fitted effect of over 50% in size; also: potency is read from the fitted curve at half-maximal effect; as to activity change, negative = cytotoxicity: top concentration of the series differs between compounds
Outline: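 Viable HEK293 cells reduce a cell-permeant prosubstrate; the product diffuses out and is consumed by NanoLuc in the medium to give light. Compounds went in after a 5 h incubation and plates were read over the treatment course.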

[8] = A CellTox Green Cytotoxicity Assay to monitor cytotoxicity in HEK293 cells - 16 hour (AID 1224888); also: nearly all actives have a fitted effect of over 35% in size; also: potency is read from the fitted curve at half-maximal effect
Outline: as §1

[9] = qHTS RealTime-Glo MT Cell Viability Assay in HepG2 cells - 0 hour (AID 1224889); also: nearly all actives have a fitted effect of over 50% in size
Outline: as §3

[10] = A CellTox Green Cytotoxicity Assay to monitor cytotoxicity in HepG2 cells - 8 hour (AID 1224890); also: nearly all actives have a fitted effect of over 45% in size; also: potency is read from the fitted curve at half-maximal effect
Outline: as §2
% is scaled to controls: 0 for no effect and ±100 for the full control effect.

CC(C)CCCCCCc1ccc(O)cc1
inactive: Potency [2] | Potency [5] | Potency [9]
active: Potency [1] 22.3 µM and 38.9 µM | Potency [3] 19.8 µM and 43.6 µM | Potency [4] 39.6 µM | Potency [6] 4.44 µM | Potency [7] 19.8 µM | Potency [8] 39.6 µM and 38.9 µM | Potency [10] 25 µM and 43.6 µM

c1cnc2cc3c(cc2n1)C1CNCC3C1
inactive: Potency [1] | Potency [2] | Potency [3] | Potency [4] | Potency [6] | Potency [7] | Potency [8] | Potency [9] | Potency [10]

CC(C(O)c1ccc(O)cc1)N1CCC(Cc2ccccc2)CC1 (stereo not given)
inactive: Potency [1] | Potency [2] | Potency [3] | Potency [5] | Potency [6] | Potency [7] | Potency [8] | Potency [9] | Potency [10]

CC(C)(O)CCC(C)(C)O
inactive: Potency [1] | Potency [2] | Potency [3] | Potency [4] | Potency [6] | Potency [7] | Potency [8] | Potency [9] | Potency [10]

CCCCCCCCCCCCc1ccccc1O
active: Potency [1] 43.1 µM and 38.9 µM | Potency [3] 19.5 µM | Potency [6] 43.1 µM and 49 µM | Potency [7] 43.1 µM and 38.9 µM | Potency [8] 43.1 µM and 38.9 µM
inactive and 21.9 µM (active): Potency [10]
inactive and 34.7 µM (active): Potency [5]
inactive: Potency [2] | Potency [9]

CCC(C)(Oc1ccc(C2(c3ccc(OC(C)(CC)C(=O)O)cc3)CCCCC2)cc1)C(=O)O (stereo not given)
inactive: Potency [1] | Potency [2] | Potency [3] | Potency [5] | Potency [6] | Potency [7] | Potency [8] | Potency [9] | Potency [10]

C=CC(=O)OCCCCCCCC
inactive: Potency [1] | Potency [2] | Potency [3] | Potency [4] | Potency [6] | Potency [7] | Potency [8] | Potency [9] | Potency [10]

Cc1cccc([N+](=O)[O-])c1C(=O)O
inactive: Potency [1] | Potency [2] | Potency [3] | Potency [5] | Potency [6] | Potency [7] | Potency [8] | Potency [9] | Potency [10]

O=Cc1ccc(Cl)cc1
inactive: Potency [1] | Potency [2] | Potency [3] | Potency [4] | Potency [6] | Potency [7] | Potency [8] | Potency [9] | Potency [10]

CCn1c2ccccc2c2cc(N)ccc21
inactive: Potency [1] | Potency [2] | Potency [3] | Potency [5] | Potency [6] | Potency [7] | Potency [8] | Potency [9] | Potency [10]

Cc1cccc2n[nH]nc12
inactive and 43.6 µM (active): Potency [10]
inactive: Potency [1] | Potency [2] | Potency [3] | Potency [4] | Potency [6] | Potency [7] | Potency [8] | Potency [9]

CC(C)(C)c1ccc(O)c(C(C)(C)C)c1
active: Potency [1] 24.4 µM and 34.7 µM | Potency [3] 48.8 µM and 43.6 µM | Potency [4] 43.5 µM | Potency [6] 38.7 µM | Potency [7] 34.5 µM | Potency [8] 24.4 µM and 34.7 µM | Potency [10] 48.8 µM and 49 µM
inactive: Potency [2] | Potency [9]

O=S(=O)(O)c1ccc2nc(-c3ccccc3)[nH]c2c1
inactive: Potency [1] | Potency [2] | Potency [3] | Potency [5] | Potency [6] | Potency [7] | Potency [8] | Potency [9] | Potency [10]

O=C(Cl)c1cccc(C(=O)Cl)c1
inactive: Potency [1] | Potency [2] | Potency [3] | Potency [4] | Potency [6] | Potency [7] | Potency [8] | Potency [9] | Potency [10]

Nc1nc2ccccc2[nH]1
inactive: Potency [1] | Potency [2] | Potency [3] | Potency [4] | Potency [6] | Potency [7] | Potency [8] | Potency [9] | Potency [10]

Nc1nc(=S)c2[nH]cnc2[nH]1
active: Potency [6] 21.9 µM
inactive: Potency [1] | Potency [2] | Potency [3] | Potency [5] | Potency [7] | Potency [8] | Potency [9] | Potency [10]

CC(C)(C)NCC(O)c1cc(O)cc(O)c1 (stereo not given)
inactive: Potency [1] | Potency [2] | Potency [3] | Potency [5] | Potency [6] | Potency [7] | Potency [8] | Potency [9] | Potency [10]

COc1ccc(COC(C)=O)cc1
inactive: Potency [1] | Potency [2] | Potency [3] | Potency [4] | Potency [6] | Potency [7] | Potency [8] | Potency [9] | Potency [10]

COC(=O)[C@H]1[C@H]2C[C@@H]3c4[nH]c5cc(OC)ccc5c4CCN3C[C@H]2C[C@@H](OC(=O)c2cc(OC)c(OC)c(OC)c2)[C@@H]1OC
inactive: Potency [1] | Potency [2] | Potency [3] | Potency [4] | Potency [8] | Potency [9] | Potency [10]
active: Potency [6] 4.89 µM and 6.34 µM and 8.49 µM | Potency [7] 4.89 µM and 6.34 µM and 9.52 µM

CCC(C)(C)C(=O)O[C@H]1C[C@@H](C)C=C2C=C[C@H](C)[C@H](CC[C@@H]3C[C@@H](O)CC(=O)O3)[C@H]21
inactive: Potency [1] | Potency [2] | Potency [4] | Potency [8] | Potency [10]
active: Potency [3] 38.9 µM and 9.52 µM

CC(=O)Nc1ccc(C(=O)CCl)cc1
inactive and 15.5 µM (active): Potency [1]
inactive: Potency [2] | Potency [4] | Potency [7] | Potency [8] | Potency [9] | Potency [10]
inactive and 19.5 µM (active): Potency [3] | Potency [6]

O=C(O[C@@H]1Cc2c(O)cc(O)cc2O[C@@H]1c1cc(O)c(O)c(O)c1)c1cc(O)c(O)c(O)c1
active: Potency [6] 10.6 µM
inactive: Potency [1] | Potency [2] | Potency [3] | Potency [4] | Potency [8] | Potency [9] | Potency [10]

NC(N)=Nc1nc(CSCC/C(N)=N/S(N)(=O)=O)cs1
inactive: Potency [1] | Potency [2] | Potency [3] | Potency [5] | Potency [6] | Potency [7] | Potency [8] | Potency [9] | Potency [10]

O=C1Nc2ccccc2C1(c1ccc(O)cc1)c1ccc(O)cc1
inactive: Potency [1] | Potency [2] | Potency [3] | Potency [4] | Potency [6] | Potency [7] | Potency [8] | Potency [9] | Potency [10]

C#CC(C)(CC)OC(=O)c1ccccc1C(=O)O (stereo not given)
inactive: Potency [1] | Potency [2] | Potency [3] | Potency [5] | Potency [6] | Potency [7] | Potency [8] | Potency [9] | Potency [10]

CC(=O)N[C@@H](CS)C(=O)O
inactive: Potency [1] | Potency [2] | Potency [3] | Potency [5] | Potency [6] | Potency [7] | Potency [8] | Potency [9] | Potency [10]

CC1COc2c(N3CCN(C)CC3)c(F)cc3c(=O)c(C(=O)O)cn1c23 (stereo not given)
inactive: Potency [1] | Potency [2] | Potency [3] | Potency [4] | Potency [8] | Potency [10]

CCc1cc(C(C)(C)C)c(O)c(C(C)(C)C)c1
inactive: Potency [2] | Potency [3] | Potency [4] | Potency [6] | Potency [7] | Potency [9] | Potency [10]
active: Potency [1] 21.9 µM

C=C(C)C(=O)O
inactive: Potency [1] | Potency [2] | Potency [3] | Potency [5] | Potency [6] | Potency [7] | Potency [8] | Potency [9] | Potency [10]

CCOC(=O)C(C)C(C)=O (stereo not given)
inactive: Potency [1] | Potency [2] | Potency [3] | Potency [5] | Potency [6] | Potency [7] | Potency [8] | Potency [9] | Potency [10]

CC(C)CCOC(=O)c1ccc(N(C)C)cc1
inactive: Potency [1] | Potency [2] | Potency [3] | Potency [4] | Potency [6] | Potency [7] | Potency [8] | Potency [9] | Potency [10]

NC(Cc1ccc(Cl)cc1)C(=O)O (stereo not given)
inactive: cytotoxicity increase [1] -6.93% [at 0.29 µM] | cytotoxicity [2] -3.58% [at 0.29 µM] | cytotoxicity increase [3] -4.66% [at 0.29 µM] | activity change, negative = cytotoxic [5] -3.04% [at 0.29 µM] | activity change, negative = cytotoxicity [6] 9.19% [at 0.29 µM] | activity change, negative = cytotoxicity [7] 10.3% [at 0.29 µM] | activity change [8] -4.15% [at 0.29 µM, stronger effect = higher value] | activity change, negative = cytotoxicity [9] -2.96% [at 0.29 µM] | cytotoxicity increase [10] -8.44% [at 0.29 µM]

COC(=O)c1cccc(C(=O)OC)c1
inactive and 24.5 µM (active): Potency [3]
inactive and 43.6 µM (active): Potency [4] | Potency [10]
inactive and 38.9 µM (active): Potency [1] | Potency [2]
inactive: Potency [6] | Potency [7] | Potency [9]

c1cc(C(c2ccc(OCC3CO3)cc2)C(c2ccc(OCC3CO3)cc2)c2ccc(OCC3CO3)cc2)ccc1OCC1CO1 (stereo not given)
inactive: Potency [1] | Potency [2] | Potency [3] | Potency [4] | Potency [6] | Potency [7] | Potency [8] | Potency [9] | Potency [10]

O=C1CC2(CCCC2)CC(=O)N1CCCCN1CCN(c2ncccn2)CC1
49 µM (active) and inactive: Potency [6]
inactive: Potency [1] | Potency [2] | Potency [4] | Potency [7] | Potency [8] | Potency [9] | Potency [10]
43.6 µM (active) and inactive: Potency [3]

CCCCCCC(O)CCCCCCCCCCC(=O)O (stereo not given)
inactive: Potency [1] | Potency [2] | Potency [3] | Potency [4] | Potency [6] | Potency [7] | Potency [8] | Potency [9] | Potency [10]

CC1=C(C=O)C(C)(C)CC=C1
inactive: Potency [1] | Potency [2] | Potency [3] | Potency [4] | Potency [6] | Potency [7] | Potency [8] | Potency [9] | Potency [10]

C=CS(=O)(=O)O
inactive: Potency [1] | Potency [2] | Potency [3] | Potency [4] | Potency [6] | Potency [7] | Potency [8] | Potency [9] | Potency [10]

CCCCC/C=C/CC1CC(=O)OC1=O (stereo not given)
inactive: Potency [1] | Potency [2] | Potency [3] | Potency [5] | Potency [6] | Potency [7] | Potency [9] | Potency [10]

CC(C)(C)NCC(O)COc1ccccc1OCC1CCCO1 (stereo not given)
inactive: Potency [1] | Potency [2] | Potency [3] | Potency [6] | Potency [7] | Potency [8] | Potency [9] | Potency [10]
